# HT1080 IDH1KD tx – qHTS for induction of synthetic lethality in tumor cells producing 2HG: qHTS for the HT-1080-IDH1KD cell line. Potency, µM (top dose mostly 46.1 µM), for the others: at the highest dose activity, negative = toxicity, usual class: cytotoxic. hit rate 2% among 360,000. AID 686971, 2013. HT-1080 IDH1 knockdown viability, ATP luminescence, 48 h;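 further: 0% = DMSO wells and -100% = cell-free medium wells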
#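 After a 2 h attachment period, IDH1KD HT-1080 cells took pin-transferred compound for 48 h at 37 °C; ATP-based luminescence after 10 min room-temperature reagent incubation reported viability.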
# KB-3-1 cytotox – qHTS assay for MDR1-selective chemotherapeutics: Primary screen using the parental adenocarcinoma cell KB-3-1; Potency, µM (doses to about 46.1 µM), most hits filed as cytotoxic; AID 1347075, 2019; hit rate 1.4% among 400,000; KB-3-1 viability, CellTiter-Glo ATP luminescence, 72 h; further: nearly all actives have a fitted effect of over 60% in size
#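 Parental KB-3-1 adenocarcinoma cells in phenol-red-free DMEM with 10% FBS were pin-treated with compounds at several concentrations, incubated 72 h at 37 °C, and viability read by CellTiter-Glo luminescence; concentration-effect curves were fitted after normalization.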
# HT1080NT lethal – qHTS for induction of synthetic lethality in tumor cells producing 2HG: qHTS for the HT-1080-NT fibrosarcoma cell line | AID 686970, 2013 | Potency, µM (doses to about 46.1 µM), for the others: at the top dose activity, negative = less viability, actives largely listed as cytotoxic | HT-1080-NT fibrosarcoma viability, CellTiter-Glo ATP luminescence, 48 h | hit rate 1.6% among 360,000;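 further: NT is the 2HG producing partner of a matched IDH1 knockdown line; 0% = DMSO-treated cells and -100% = media-only wells without cells; nearly all actives have a fitted effect of over 55% in size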
#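 HT-1080-NT; 750 cells/well; 5% FBS RPMI; 48 h compound, 37 degrees C; CellTiter-Glo luminescence; curve fitting and curve-class assignment.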
# TDP1 cell noCPT – qHTS for Inhibitors of human tyrosyl-DNA phosphodiesterase 1 (TDP1): qHTS in cells in absence of CPT | hit rate 15% among 420,000 | DT40 Tdp1-/- hTDP1 cells, no CPT, ATP luminescence, 48 h | Potency, µM (series often up to 46.2 µM), for the others: at the top dose activity change, negative = growth inhibition, most hits filed as inhibitors; further: nearly all actives have a fitted effect of over 55% in size
#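 Luminescent ATP content (CellTiter-Glo) served as the growth readout. Knockout chicken DT40 cells expressing human TDP1 were exposed to compounds without camptothecin for a minimum 48 hr at 37 °C.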
# DT40 TDP1 CPT – qHTS for Inhibitors of human tyrosyl-DNA phosphodiesterase 1 (TDP1): qHTS in cells in presence of CPT; chicken DT40 Tdp1-/-;hTDP1 cells + 20 nM CPT, ATP luminescence, 48 h; Potency, µM (titrated, usually from 46.2 µM), inactives show top-dose activity change, negative = growth inhibition, most hits filed as inhibitors; hit rate 12% among 420,000; further: nearly all actives have a fitted effect of over 55% in size
#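 Cell growth measured by CellTiter-Glo luminescence after a minimum 48 h, 37 C compound exposure with 20 nM CPT in Tdp1-knockout DT40 cells stably expressing hTDP1, seeded 400/well; qHTS titration format.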
# KB-V1 MDR tox – qHTS assay for MDR1-selective chemotherapeutics: Primary screen using the drug-selected MDR subline cells KB-V1; hit rate 3.4% among 400,000; KB-V1 MDR cells viability, CellTiter-Glo, 72 h; AID 1347076, 2019; Potency, µM (series often up to 46.1 µM), actives largely listed as cytotoxic; further: nearly all actives have a fitted effect of over 60% in size
#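 Cytotoxicity toward P-gp-expressing KB-V1 cells was determined as loss of CellTiter-Glo luminescence after 72 h at 37 degrees C. Compounds were tested in quantitative HTS format across a concentration range, with curves fitted to normalized data.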
# * hit, by the source's call; i = inactive; ? = inconclusive; nt = no result given; [ ] = dose if it differs, or a comment. A selection: hits, their analogues and other compounds. The true share with any hit is near 19%. The call rests on the fitted dose curve; in most records, active means well fitted curve in the direction sought with a large enough effect; inconclusive means small, poorly fitted or top-dose-only effect, or another doubt; inactive means no such curve, though single readings can be large; an effect the other way counts as inactive or inconclusive. Unless noted, on the % scale 0 is the no-effect control and ±100 the full control effect; potency means the concentration at half of the fitted maximal effect.
SMILES,HT1080 IDH1KD tx,KB-3-1 cytotox,HT1080NT lethal,TDP1 cell noCPT,DT40 TDP1 CPT,KB-V1 MDR tox
Cc1ccc(C(=O)OCC(=O)Nc2ccccc2)cc1S(=O)(=O)N1CCCCC1,1%,i,1%[9.24 µM],-8%,-9%,?
COc1ccccc1NC(=O)c1nnn(-c2ccc(F)cc2)c1C,nt,i,nt,12%,-16%,i
COCCNc1ncnc2c1cnn2Cc1ccccc1Cl,0%,?,-6%,18µM*,?,?
CCOC(=O)Cn1c(=O)oc2cc(S(=O)(=O)Nc3cccc(C)c3)ccc21,-6%,i,1%,-27%,-24%,i
CC1CCCCC1n1c(=S)[nH]c2ccccc2c1=O (stereo not drawn),11µM*,i,13µM*,?,23µM*,i
COc1ccc(-c2csc(C(O)c3ccc(OC)cc3)n2)cc1 (stereo not drawn),?,i,?,?,?,i
COc1ccc(CCn2c(=O)c3cccnc3n(CC(=O)Nc3ccc(C)cc3C)c2=O)cc1OC,nt,i,nt,?,?,i
Cc1ccc(C(=O)N2CCCC(N(C)Cc3ccccc3)C2)s1 (stereo not drawn),-11%,i,-18%,-8%,-8%,i
CC(C)Cn1c(SCC(=O)NCc2ccc(Cl)cc2)nnc1-c1cccc(S(=O)(=O)N2CCOCC2)c1,-16%,i,?,21µM*,?,i
CCOC(=O)c1sc(C)c2c(=O)n(Cc3ccc(Cl)cc3)c(C)nc12,-16%,i,-18%,16µM*,23µM*,i
O=C1[C@H](Cc2ccccc2)NCCCC[C@H](c2ccc(Cl)cc2)N1Cc1ccc(Cl)cc1,-15%,?,-19%,18µM*,23µM*,?
CSc1ccccc1OCc1cc(C(=O)NCCc2nc(C)cc(C)n2)no1,2%,i,5%,?,?,i
O=C(COC(=O)c1ccccc1)c1ccc(S(=O)(=O)N2CCCCC2)cc1,0%,i,5%,4%,4%,i
COc1cccc(C(=O)/C(C#N)=N/Nc2cccc(-c3ccnc(C)n3)c2)c1,-28%,?,26µM*,21µM*,?,?
COc1ccc(N(CC(=O)N2CCN(c3ccccc3)CC2)S(=O)(=O)c2c(C)noc2C)cc1,6%,i,0%,?,?,i
COc1ccc(Cl)cc1-c1cc(C(=O)NCc2ccccc2)[nH]n1,-28%,i,-30%,21µM*,16µM*,i
CC(C)c1ccc(NC(=O)CCNS(=O)(=O)c2ccc3c(c2)CCCC(=O)N3)cc1,nt,i,nt,nt,nt,i
O=c1c2ccccc2nc(/C=C/c2ccc(Br)cc2)n1CCO,?,i,-29%,23µM*,?,?
CC1(C(=O)NS(=O)(=O)c2ccc(Br)cc2)CCN1C(=O)c1cccc(F)c1 (stereo not drawn),0%,i,25%,-1%,4%,i
COc1ccc(-c2cc(OC(=O)c3cccc(Cl)c3)c3c(C)oc(C)c3c(=O)c2)cc1OC,nt,i,nt,?,?,i
Cc1cc(C(=O)N/N=C2\CCCc3ccccc32)c(C)o1,11%,i,8%,-12%,-9%,?

# From PubChem
